ChEMBL document CHEMBL4513216, “Probing the Open Global Health Chemical Diversity Library for Multistage-Active Starting Points for Next-Generation Antimalarials” (ACS Infect Dis, 2020)
The whole screen tested about 69,000 compounds, of which about 8,600 (12%) showed an effect of 50% or more. The sample as a whole holds a higher share of strong results than the screen did.

Each compound was assayed on Plasmodium berghei (assay: Screen against P. berghei liver stage (PbLuc), transformed with Luciferase, at 10uM). Conditions: tested at 10 uM.
Assay type: functional, HepG2

| SMILES | INHIBITION |
| --- | --- |
| CC(C)(C(=O)N1CCCC(OCc2cccnc2)C1)n1cccc1 (centres undefined) | 23.1% |
| COCCOCCNC(=O)c1cccc(Cn2nc(C)cc2C)c1 | 26.6% |
| COc1ccc2c(c1)NC(C1CCN(C(=O)C(C)C)CC1)NS2(=O)=O (centres undefined) | -12.3% |
| O=C([C@H]1COC[C@H]2CN(C3CCOCC3)C[C@H]21)N1CCCO1 | -1.83% |
| CC(NC(=O)CCC1CCCCC1)c1nnc2n1CCC2 (centres undefined) | -31.8% |
| O=C(NCCc1c[nH]c2ccccc12)C1CCC(Cn2cnnn2)CC1 (centres undefined) | -65.9% |
| CO[C@H]1CCN(S(=O)(=O)c2cccs2)[C@H]1Cc1ccncc1 | 7.77% |
| CN1CCc2c(c(COc3cncnc3)nn2CC2CC2)C1 | 24.6% |
| Cc1ccc(C2CSCCN2C(=O)c2cccnc2)cc1 (centres undefined) | -39.8% |
| Cc1cc(C)nc(-n2nc(C)c3c2NC(=O)CSC3c2cnn(C)c2)n1 (centres undefined) | 88.8% |
| Cc1ccccc1C(=O)N1CC(C(=O)NCC2CC2)C2(CCOCC2)C1 (centres undefined) | -41.4% |
| CSc1nc2cc(C)n(CC(N)=O)c2c(=O)n1CC(C)C | 42.3% |
| Cc1cc(NC(=O)CNC2CCCN(c3cccnn3)C2)on1 (centres undefined) | 21% |
| Cc1nonc1CN(C)Cc1cnn(-c2ccc(F)cc2)c1 | -23.4% |
| CN(C)C(=O)[C@H]1C[C@H]2CN(c3ncccn3)C[C@@H]1O2 | -5.63% |
| CC(C)c1n[nH]c(C(=O)Nc2ccnn2C(C)C)c1Br | 88.5% |
| CCc1ncc(CN2CCN(c3cc(NC4CC4)nc(N)n3)CC2)cn1 | -55% |
| O=C(N1CCCC1)N1CCC2(CC1)C(=O)N(CC1CC1)c1ccccc12 | 23.5% |
| Cc1n[nH]c(-c2ccc(NC(=O)C(C)(C)N3CCN(C)CC3)cc2)n1 | -25.6% |
| O=C(c1ccncc1)N1CCC(c2nc(O)cc(-c3cccnc3)n2)C1 (centres undefined) | 48.9% |
| CCn1cc(CN2CCCCC2CCn2ccnc2C)cc1C#N (centres undefined) | 29.2% |
| CNC(=O)[C@@]12CCO[C@@H]1CCN(S(=O)(=O)c1cccc(C)c1)C2 | 38.7% |

| SMILES | INHIBITION |
| --- | --- |
| CO[C@H]1CO[C@@]2(CCCN(C(=O)C3CC=CC3)C2)C1 | 22.2% |
| CN(C)C(=O)COC1COC2(CCN(c3cccc(F)c3)CC2)C1 (centres undefined) | 42.7% |
| CCCc1nc(C(=O)NCCN2CCC(c3ccccc3C)C2)cs1 (centres undefined) | 85.1% |
| CC(=O)N1C[C@@H](c2ccsc2)[C@@H]2CN(Cc3cccc(Cl)c3)CC[C@@H]21 | 65.5% |
| Cc1cc(NCc2cc3n(n2)CCCN(C(=O)C2CCC2)C3)nc(N)n1 | 80.2% |
| CC(NCCN1CCC(N(C)C)CC1)c1ccc(F)cc1N(C)C (centres undefined) | 40.6% |
| CCC[C@H]1CN(S(=O)(=O)c2cc(C)ccc2F)C[C@@H]1N | 44.2% |
| CS(=O)(=O)NCc1cncc2c1CCN(C(=O)N1CCCC1)C2 | 37.2% |
| CC(C)CN1C[C@@H]2CN(C(=O)[C@H]3CCCO3)C[C@@H]2C1=O | 17.4% |
| O=C(O)c1cc(-c2ccncc2)cc(S(=O)(=O)N2CCCCCC2)c1 | -8% |
| O=C(Nc1cccnc1)[C@@H]1CCO[C@@H]2CCN(Cc3cccnc3)C[C@@H]21 | 12.7% |
| Cc1nc(C)n(CC2CCCN2CC(=O)NC2CCOCC2)n1 (centres undefined) | 38.5% |
| Cc1ccc(C(=O)N2CCC3(CC2)CC(N2CCCC2)C3)cc1 | 39.9% |
| c1cnc(N2CCC(c3n[nH]c4ncccc34)C2)nc1 (centres undefined) | 15.9% |
| CCc1cnc(CN(C)C2CCN(CCNS(=O)(=O)CC)C2)o1 (centres undefined) | -42% |
| Cc1nn(C)c(C)c1C1CCCN1CC(=O)NC(C1CC1)C1CC1 (centres undefined) | 25.7% |
| CCn1cnnc1CNC(=O)NC(c1ccc(OC)cc1)C1CC1 (centres undefined) | 32.5% |
| N#Cc1ccc(OCCN2CCNC(=O)C2c2cccs2)cc1 (centres undefined) | 3.04% |
| Cc1nc(CN(CCS(C)(=O)=O)C(C)C)cs1 | 53.6% |
| c1cnn(CC2CN(c3ncnc4c3CCC4)CCO2)c1 (centres undefined) | -7.17% |
| Cc1cnc(CCN(C)C(=O)c2cccc(C)c2O)s1 | 58.8% |
| Cc1cccc(=O)n1CCCNc1nc(N(C)C)nc2c1CCNCC2 | 7.93% |

| SMILES | INHIBITION |
| --- | --- |
| Cc1nc(C(=O)N2CC[C@@]3(C[C@@H](NS(C)(=O)=O)CCO3)C2)cs1 | 62.5% |
| COC(=O)C1CN(Cc2ccn(-c3ccc(F)cc3)n2)C[C@@H](C)O1 (some centres undefined) | 16% |
| CCc1nnc2n1CCN(C(=O)c1ccc(-c3ccco3)[nH]c1=O)C2 | -19.6% |
| Cc1ncc(S(C)(=O)=O)c(N(C)CCCc2cnn(C)c2)n1 | 29.1% |
| O=C(CC1CC1)NCc1cc(=O)n2c(n1)CN(Cc1ccoc1)CCC2 | 36.8% |
| CC(=O)N1CCC(c2cncc(N3CCCCCC3)n2)CC1 | 17.4% |
| CC(=O)N1CCO[C@@H]2CN(Cc3cccc(Cl)c3)C[C@@H]2C1 | 39.4% |
| O=C(c1cccs1)N1CCc2nnc(COc3cncnc3)n2CC1 | 28.2% |
| CN1CCCC1CCn1ccnc1-c1nc2ccccc2[nH]1 (centres undefined) | 53.9% |
| CS(=O)(=O)N1C[C@@H]2C[C@H](C(=O)N3CCOCC3)[C@H](C1)O2 | 0.112% |
| Cc1cc(=O)n(CC(=O)NCCC(C)C)c(-c2cccc(Cl)c2)n1 | 48.5% |
| Cc1cn[nH]c1C1COCCN1C(=O)c1cc(F)ccc1F (centres undefined) | 22.8% |
| Cc1nn(C)c(C)c1C1CCCN1Cc1cn2ccsc2n1 (centres undefined) | 74% |
| CCCSCC(=O)N1C[C@H]2CC[C@@H](C1)N(Cc1ccccn1)C2=O | 35.9% |
| COCCOCC(=O)Nc1cc(C)ccc1F | -18.9% |
| OC1CCN(c2cnnc3ccccc23)CC1 | 40.2% |
| Cc1ccc(O)c(CNCC(C)c2nc3ccccc3o2)n1 (centres undefined) | 43.1% |
| O=C(Nc1ccnc(OC2CCOC2)c1)c1ccc(F)cc1Cl (centres undefined) | 17.6% |
| Cn1ncc2c1NC(=O)CC2c1ccc(Cl)cc1Cl (centres undefined) | 34% |
| O=C(c1cccs1)N1CCc2c(nc(N3CCCCC3)[nH]c2=O)C1 | 37.6% |
| Cc1cccc(NCc2ncc(C(C)(C)C)o2)c1 | 72.2% |
| Cc1nn(C)c2ncnc(NCc3nncn3C3CCCCC3)c12 | -58.1% |

| SMILES | INHIBITION |
| --- | --- |
| Cc1sc2nc(CCN)nc(N3CCN(S(C)(=O)=O)CC3)c2c1C | 67.5% |
| O=c1n(CCSCCOc2ccc(Br)cc2)nc2ccccn12 | 2.49% |
| CCCNc1c(NC(=O)NCCCOC)c(=O)oc2ccccc12 | -13.6% |
| NC(=O)CC1CCCCN1C(=O)c1cccc(C(F)(F)F)c1 (centres undefined) | 37.4% |
| CCCS(=O)(=O)N1CCC2(CN(c3ccsc3)C(=O)CN2C)C1 (centres undefined) | -24.2% |
| CCCN1CCC(c2nc3ccc(-c4cccc(OC)c4)cn3n2)CC1 | 82.9% |
| CN(Cc1ccccn1)C(CO)c1cccc(Br)c1 (centres undefined) | 88% |
| CN(C)C[C@@H]1CCC[C@@H]2CN(c3ncccn3)C[C@@H]21 | 16.1% |
| CCN(C)C1COC2(CCN(C(=O)c3ccc4[nH]ccc4c3)CC2)C1 (centres undefined) | -12.2% |
| CC(C)(C)CC(=O)N1CCc2sccc2C1 | -46.6% |
| Cc1csc(N2CCN(C(=O)Cc3cccs3)CC2)n1 | 28.8% |
| Cc1nc(CN(C)CC2CCCN2c2cccnn2)oc1C (centres undefined) | -27.8% |
| COCc1ccc(C(=O)N(CCC#N)Cc2ccccn2)cc1 | 44% |
| O=S(=O)(C1CC1)N1CCO[C@H]2[C@@H](Oc3ncccc3F)CC[C@@H]21 | -30% |
| CN(CCc1ccccn1)C(=O)CCC1CCCN(c2cnccn2)C1 (centres undefined) | 27.6% |
| CC(C1CC1)N(C)Cc1nnc(-c2ccco2)o1 (centres undefined) | 21.5% |
| CN(C)Cc1csc(-c2nccn2Cc2ccsc2)c1 | 66.1% |
| COc1cc(F)ccc1NC(=O)NC(C)C(=O)NC(C)(C)C (centres undefined) | 50.1% |
| COCc1noc(Cn2c(C)cc(C(F)(F)F)cc2=O)n1 | 41.2% |
| Cc1csc2nc3n(c(=O)c12)CCN(C(=O)c1ccncc1)CC3 | 56.9% |
| COc1cc(CN2CCn3c(CO)nnc3C2)ccc1OC(C)C | 35.2% |
| CC(C)c1nc(C2CCCN2CCOCC2CC2)no1 (centres undefined) | 12.3% |

| SMILES | INHIBITION |
| --- | --- |
| CN(C)CCO[C@H]1CN(Cc2ccco2)[C@@H]2COC[C@H]12 | 30.3% |
| Cc1n[nH]c(C)c1NC(=O)c1cccc(OCC(F)(F)F)n1 | -14.9% |
| CSCC(=O)N1C[C@@H]2CC[C@H]1CN(Cc1ccccc1)C2 | -79.7% |
| Cc1ccc(CN2CCc3onc(COc4cccnc4)c3C2)s1 | 27.6% |
| COCCNC(=O)c1ccc2c(=O)n3c(nc2c1)CCN(C)CC3 | -48.5% |
| c1cncc(COCc2nnn3c2CN(Cc2ccsc2)CC3)c1 | -9.26% |
| O=C(O)c1ccnc(-c2ccnc(NCCc3ccc(F)cc3)n2)c1 | 8.74% |
| CCCN1CCCN(c2ncccc2C(=O)N2CCCCC2)CC1 | 25.1% |
| CC(C)(C)C(=O)N1CCC(COCc2ccccc2)C1 (centres undefined) | 11.9% |
| CCCN1CCC(CC(=O)N2CC(C)(C)[C@@](C)(O)C2)CC1 | 57.2% |
| CCS(=O)(=O)N1CCc2nc(C3CCN(C(=O)C4CC4)C3)nc(O)c2C1 (centres undefined) | 30.4% |
| CCS(=O)(=O)N1CCC2(CN(C(=O)c3cn(C)cn3)C2)C1 | -28.2% |
| CCCc1nc(N(C)Cc2cnc(NC)nc2)c2cnn(C)c2n1 | 58.7% |
| CC(=O)NCCC1CCCCN1C(=O)c1cccc(CCC(C)(C)O)c1 (centres undefined) | 19.7% |
| O=C(NCc1cccnc1)C1=NOC2(CCCN(CCO)C2)C1 (centres undefined) | 60.1% |
| COCC(=O)N1CCCC1(C)c1nc(C)cc(O)n1 (centres undefined) | -33.4% |
| OCC1CCN(C[C@@H]2CN(C3Cc4ccccc4C3)C[C@@H]2CO)CC1 | 48.5% |
| Cc1cccc(OC2CCN(c3ccc(C#N)cn3)CC2)n1 | 51.1% |
| CCc1nc(CN(C)CC(=O)N(C)C2CC2)cs1 | 42.6% |
| Cc1cnn(CC2CCCN2CC(=O)Nc2cc(C(C)C)no2)c1 (centres undefined) | -35.7% |
| Cc1cc(C)n(C2CCCN(C(=O)Cc3cccc(F)c3)C2)n1 (centres undefined) | 19.4% |
